Several values for one entry are separate records, joined by “and”; a condition that tells them apart may be missing. Identical values can stand only once. The campaign covered roughly 5,500 compounds. About 2,000 (36%) were called active. Inconclusive results (about 18%) are left out. Cut-off read from the data, not from the text of the source: active = normalized growth mostly below about 0.91 (no sharp cut-off); inconclusive = no clear call, values can overlap the other calls; inactive = mostly above about 0.92. The list shows a part of the results.
Experiment: chemical genetic growth profiling, strain panel (AID 1159580);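 note: tested at 20 µM; growth read once vehicle control cultures reached saturation at 30 °C; 1 = growth at the plate median or of vehicle wells; lower values mean less growth of the strain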
Details: growth OD

Measured: normalized growth

CCn1cc(C(=O)O)c(=O)c2cc3c(cc21)OCO3
inactive: S. cerevisiae deletion strains, locus YJR066W, strain TOR1, hits give low values 0.991 | S. cerevisiae deletion strains, locus YJR075W, strain HOC1, hits give low values 1.02 and 0.993 | S. cerevisiae deletion strains, locus YKL009W, strain mrt4, hits give low values 1.01 | S. cerevisiae deletion strains, locus YKL068W, hits give low values 0.996 | S. cerevisiae deletion strains, locus YKL085W, strain MDH1 (second series), hits give low values 0.996 | S. cerevisiae deletion strains, locus YKL085W, strain MDH1, hits give low values 0.996 | S. cerevisiae deletion strains, locus YKL160W, strain elf1, hits give low values 0.961 | S. cerevisiae deletion strains, locus YKL190W, strain CNB1, hits give low values 1.01 | S. cerevisiae deletion strains, locus YKR001C, strain vps1, hits give low values 1.01 | S. cerevisiae deletion strains, locus YKR026C, strain gcn3, hits give low values 0.987 | S. cerevisiae deletion strains, locus YKR091W, strain srl3, hits give low values 0.982 | S. cerevisiae deletion strains, locus YLL001W, strain dnm1, hits give low values 0.96 | S. cerevisiae deletion strains, locus YLL026W, hits give low values 0.988 | S. cerevisiae deletion strains, locus YLL041C, strain sdh2, hits give low values 0.98 | S. cerevisiae deletion strains, locus YLR027C, strain aat2, hits give low values 0.986 | S. cerevisiae deletion strains, locus YLR039C, strain RIC1, hits give low values 1.03 | S. cerevisiae deletion strains, locus YLR058C, strain SHM2, hits give low values 1.01 | S. cerevisiae deletion strains, locus YLR102C, strain apc9, hits give low values 0.994 | S. cerevisiae deletion strains, locus YLR113W, strain HOG1, hits give low values 1.07 | S. cerevisiae deletion strains, locus YLR221C, strain rsa3, hits give low values 0.96 | S. cerevisiae deletion strains, locus YLR258W, strain gsy2, hits give low values 0.983 | S. cerevisiae deletion strains, locus YLR262C, strain YPT6 (second series), hits give low values 0.909 | S. cerevisiae deletion strains, locus YLR262C, strain YPT6, hits give low values 1.04 | S. cerevisiae deletion strains, locus YLR268W, strain sec22, hits give low values 1 | S. cerevisiae deletion strains, locus YLR320W, strain mms22, hits give low values 0.956 | S. cerevisiae deletion strains, locus YLR330W, strain CHS5, hits give low values 1.01 | S. cerevisiae deletion strains, locus YLR342W, strain FKS1 (second series), hits give low values 0.996 | S. cerevisiae deletion strains, locus YLR342W, strain FKS1, hits give low values 0.977 | S. cerevisiae deletion strains, locus YLR357W, strain rsc2, hits give low values 0.944 | S. cerevisiae deletion strains, locus YLR370C, strain arc18, hits give low values 0.964 | S. cerevisiae deletion strains, locus YLR371W, strain rom2, hits give low values 0.993 | S. cerevisiae deletion strains, locus YLR384C, strain iki3, hits give low values 0.959 | S. cerevisiae deletion strains, locus YLR418C, strain cdc73, hits give low values 1.01 | S. cerevisiae deletion strains, locus YML016C, strain PPZ1, hits give low values 1.01 | S. cerevisiae deletion strains, locus YML032C, strain rad52, hits give low values 1 | S. cerevisiae deletion strains, locus YML120C, strain ndi1, hits give low values 0.97 | S. cerevisiae deletion strains, locus YML124C, strain tub3, hits give low values 0.997 | S. cerevisiae deletion strains, locus YMR058W, strain fet3, hits give low values 0.982 | S. cerevisiae deletion strains, locus YMR078C, strain ctf18, hits give low values 1 | S. cerevisiae deletion strains, locus YMR125W, strain sto1, hits give low values 0.962 | S. cerevisiae deletion strains, locus YMR129W, hits give low values 0.989 | S. cerevisiae deletion strains, locus YMR205C, strain PFK2, hits give low values 0.946 | S. cerevisiae deletion strains, locus YMR223W, strain ubp8, hits give low values 1 | S. cerevisiae deletion strains, locus YMR231W, strain pep5, hits give low values 0.978 | S. cerevisiae deletion strains, locus YMR263W, strain SAP30, hits give low values 0.994 | S. cerevisiae deletion strains, locus YMR307W, strain GAS1, hits give low values 1.04 | S. cerevisiae deletion strains, locus YNL067W, strain RPL9B, hits give low values 1.02 | S. cerevisiae deletion strains, locus YNL071W, strain lat1, hits give low values 0.984 | S. cerevisiae deletion strains, locus YNL128W, strain TEP1, hits give low values 0.983 | S. cerevisiae deletion strains, locus YNL153C, strain GIM3, hits give low values 0.997 | S. cerevisiae deletion strains, locus YNL175C, strain NOP13, hits give low values 0.988 | S. cerevisiae deletion strains, locus YNL183C, strain NPR1, hits give low values 0.973 | S. cerevisiae deletion strains, locus YNL197C, strain WHI3, hits give low values 0.984 | S. cerevisiae deletion strains, locus YNL209W, strain ssb2, hits give low values 0.986 | S. cerevisiae deletion strains, locus YNL224C, strain SQS1, hits give low values 0.972 | S. cerevisiae deletion strains, locus YNL233W, strain BNI4, hits give low values 1.02 | S. cerevisiae deletion strains, locus YNL248C, strain rpa49, hits give low values 0.964 | S. cerevisiae deletion strains, locus YNL250W, strain rad50, hits give low values 1.01 | S. cerevisiae deletion strains, locus YNL271C, strain bni1, hits give low values 0.993 | S. cerevisiae deletion strains, locus YNL298W, strain CLA4, hits give low values 0.997 | S. cerevisiae deletion strains, locus YNL307C, strain MCK1, hits give low values 0.997 | S. cerevisiae deletion strains, locus YNL322C, strain KRE1 (second series), hits give low values 0.959 | S. cerevisiae deletion strains, locus YNR049C, strain mso1, hits give low values 0.974 | S. cerevisiae deletion strains, locus YNR052C, strain pop2, hits give low values 1 | S. cerevisiae deletion strains, locus YOL006C, strain TOP1, hits give low values 1.04 | S. cerevisiae deletion strains, locus YOL012C, strain htz1 1.19 | S. cerevisiae deletion strains, locus YOL147C, strain pex11, hits give low values 0.991 | S. cerevisiae deletion strains, locus YOR001W, strain rrp6, hits give low values 1.01 | S. cerevisiae deletion strains, locus YOR061W, strain CKA2, hits give low values 1.02 | S. cerevisiae deletion strains, locus YOR069W, strain VPS5, hits give low values 1.01 | S. cerevisiae deletion strains, locus YOR070C, strain gyp1, hits give low values 0.975 | S. cerevisiae deletion strains, locus YOR080W, strain dia2, hits give low values 0.972 | S. cerevisiae deletion strains, locus YOR083W, strain WHI5 (second series), hits give low values 0.981 | S. cerevisiae deletion strains, locus YOR083W, strain WHI5, hits give low values 0.969 | S. cerevisiae deletion strains, locus YOR106W, strain vam3, hits give low values 0.935 | S. cerevisiae deletion strains, locus YOR136W, strain idh2, hits give low values 0.997 | S. cerevisiae deletion strains, locus YOR144C, strain elg1, hits give low values 0.991 | S. cerevisiae deletion strains, locus YOR184W, strain ser1, hits give low values 0.998 | S. cerevisiae deletion strains, locus YOR231W, strain MKK1, hits give low values 1.1 | S. cerevisiae deletion strains, locus YOR265W, strain rbl2, hits give low values 0.973 | S. cerevisiae deletion strains, locus YOR270C, strain vph1, hits give low values 0.957 | S. cerevisiae deletion strains, locus YOR290C, strain snf2, hits give low values 0.976 | S. cerevisiae deletion strains, locus YOR316C, strain cot1, hits give low values 0.997 | S. cerevisiae deletion strains, locus YPL051W, strain arl3, hits give low values 0.995 | S. cerevisiae deletion strains, locus YPL055C, strain LGE1, hits give low values 0.985 | S. cerevisiae deletion strains, locus YPL078C, strain atp4, hits give low values 0.971 | S. cerevisiae deletion strains, locus YPL106C, strain sse1, hits give low values 0.936 | S. cerevisiae deletion strains, locus YPL240C, strain hsp82, hits give low values 0.992 | S. cerevisiae deletion strains, locus YPL256C, strain CLN2, hits give low values 1.09 | S. cerevisiae deletion strains, locus YPR119W, strain clb2, hits give low values 0.988 | S. cerevisiae deletion strains, locus YPR141C, strain kar3, hits give low values 0.988 | S. cerevisiae deletion strains, locus YPR163C, strain tif3, hits give low values 0.987 | S. cerevisiae deletion strains, locus YPR167C, strain met16, hits give low values 0.985 | S. cerevisiae deletion strains, strain wtn01, hits give low values 1 | S. cerevisiae strains, strain wild type, hits give low values 1.02

— PubChem BioAssay AID1159580 (chemical genetic matrix, 2015)
